Reference: ChEMBL document CHEMBL3988442, “University of Dundee, Small-Polar-MMV Screening Library” (2021)
In all, about 48,000 compounds went through this assay and about 13,000 (27%) showed an effect of 50% or more. The list shows a part of the results.

Tested on: Wolbachia pipientis
Assay: Anti-Wolbachia Cell-Based Screen
Format: functional
Parameters: scale not given: in the data most compounds retested in dose-response had high values
Details: 5 µM

| Compound | Percent Effect |
| --- | --- |
| O=C(NC[C@H]1C[C@@H]2CCN1C[C@@H]2CN1CCCC1)c1ccco1 | 7.038% |
| COCCN1CCN(c2cc(OC)ncn2)Cc2ccc(C)nc21 | 108.6% |
| Cc1ccc(N2C[C@@H]3CCCO[C@@H]3[C@H](N3CCCC3)C2)nn1.O=C(O)C(F)(F)F.O=C(O)C(F)(F)F | -4.873% |
| CN1CCCC(Cc2nccnc2Cl)CC1 (centres undefined) | 111.8% |
| Cc1cc(N2CCCN3CCC[C@H]3C2)n2nc(C)c(C)c2n1 | 20.9% |
| O=C1Nc2ccccc2C12CCCN(Cc1ccncc1)C2 (centres undefined) | -10.97% |
| CN(C)C(=O)CN1CCO[C@H]2CN(c3ccccn3)C[C@H]21 | -17.61% |
| CCN(Cc1cccnc1)CC1CCCO1 (centres undefined) | -10.66% |
| O=C(C1CCCC1)N1C[C@@H]2CCNC[C@@H]21 | -32.69% |
| Cn1cnc(S(=O)(=O)N2CC3(CCN(Cc4ccncc4)C3)C2)c1.O=C(O)C(F)(F)F.O=C(O)C(F)(F)F.O=C(O)C(F)(F)F | 100.9% |
| CNC(=O)[C@H]1C[C@@H]2CN(Cc3cccnc3OC)C[C@@H]2N1C(C)C.O=C(O)C(F)(F)F.O=C(O)C(F)(F)F.O=C(O)C(F)(F)F | 5.567% |
| COc1cccc(C2=CCN(CCN3CCOC3=O)CC2)c1 | 5.556% |
| CCN1CCOCC2(CCCN(C(=O)c3ccncc3F)C2)C1.O=C(O)C(F)(F)F (centres undefined) | 92.47% |
| CC(C)CN1CC[C@@H]2[C@@H]1CCN2C(=O)N(C)C.O=C(O)C(F)(F)F | -11.1% |
| Cc1csc(C2(NCC(O)COC(C)C)CCCC2)n1 (centres undefined) | -1.656% |
| Cn1ccnc1NC[C@@H]1CCC[C@@H]2CN(Cc3cccnc3)C[C@@H]21.O=C(O)C(F)(F)F | 109.4% |
| COc1cccc(CC(C)NC(=O)NCc2ccn(C)c2)c1 (centres undefined) | -0.6382% |
| O=C(O)C(F)(F)F.O=C(O)C(F)(F)F.c1ccc(CO[C@@H]2C[C@H]3CN(c4ncccn4)CCN3C2)nc1 | -5.237% |
| Fc1cccnc1N1CCC2(CNCCC2(F)F)C1 (centres undefined) | 8.279% |
| Cn1ccnc1CN1CCN2C[C@H](OCc3cccnc3)C[C@H]2C1.O=C(O)C(F)(F)F.O=C(O)C(F)(F)F.O=C(O)C(F)(F)F | -4.128% |
| CN(C)c1ncc2c(n1)C1(CCN(CC3CC3)C1)COC2.O=C(O)C(F)(F)F (centres undefined) | -11.31% |
| C/C(=C\c1ccco1)CN(C)C(C)Cc1ccccn1 (centres undefined) | -10.17% |

| Compound | Percent Effect |
| --- | --- |
| COc1cc(N2C[C@H]3CN(Cc4ccccn4)C[C@H]3C2)ncn1.O=C(O)C(F)(F)F | 127.8% |
| O=C(O)C(F)(F)F.O=C(O)C(F)(F)F.c1cc(CN2C[C@@H]3COC[C@]3(COCC3CC3)C2)ccn1 | 8.652% |
| NCC1(c2cccc(C(F)(F)F)c2)CCCC1 | -13.69% |
| NC(=O)C1CN(C(=O)Cc2cccnc2)CCN(C2CCOCC2)C1 (centres undefined) | 108.4% |
| Cc1oncc1C(=O)N[C@@H]1CN(CC2CC2)C[C@@H]2CCCO[C@@H]21.O=C(O)C(F)(F)F | 91.11% |
| CN1[C@@H](C(=O)NCC2CC2)C[C@@H]2CN(c3ncccn3)C[C@@H]21 | -3.694% |
| C[C@@H]1CN(C2CCOC2)C[C@]12CCN(c1cccnc1)C2=O.O=C(O)C(F)(F)F.O=C(O)C(F)(F)F (some centres undefined) | 8.884% |
| CCOC(=O)[C@@H]1[C@@H](c2ccccc2)CN2CCN(C(=O)N(C)C)C[C@H]12 | 91.13% |
| CC(=O)N1CCOCC2(CN(Cc3ccccn3)CCO2)C1.O=C(O)C(F)(F)F.O=C(O)C(F)(F)F (centres undefined) | -7.165% |
| O=C(CC1CC1)N[C@@H]1CN(Cc2ccncc2)C[C@@H]2CCCO[C@@H]21.O=C(O)C(F)(F)F.O=C(O)C(F)(F)F | -9.965% |
| COc1ccc(CC(=O)N2CCN(Cc3ccco3)C[C@@H]2C)cc1 | 137.5% |
| CN(C)[C@@H]1CN(C(=O)Cc2cccc(F)c2)[C@@H]2CCCO[C@H]12.O=C(O)C(F)(F)F | 118.8% |
| O=C(COc1cccc(F)c1)N1C[C@@H](O)[C@H](N2CCCC2)C1 | -2.251% |
| Fc1cnc(N2CCO[C@H]3CN(CC4CCC4)C[C@H]32)nc1 | -20.13% |
| CCN1CCC2(COCc3c(C)nc(N4CCOCC4)nc32)C1 (centres undefined) | 5.011% |
| CC(C)CN1C(=O)C2(CCCC2)NC1c1cccnc1 (centres undefined) | -3.888% |
| CC(C)N1CCCC(Cc2nccnc2Cl)CC1 (centres undefined) | 83.32% |
| O=C(O)C(F)(F)F.O=C(O)C(F)(F)F.O=C1[C@H]2CN(Cc3ccncc3)C[C@H]2CN1c1cncnc1 | -1.722% |
| O=C(Cc1cccnc1)N1CCC2(CC1)CCN(C1CCOC1)C2.O=C(O)C(F)(F)F.O=C(O)C(F)(F)F (centres undefined) | -0.1396% |
| COCCN1CC[C@@H]2CN(Cc3cccnc3OC)C[C@@H]2C1.O=C(O)C(F)(F)F.O=C(O)C(F)(F)F | 130.6% |
| O=C(Cc1csc(-c2ccco2)n1)N1CCN(CCO)CC1 | 5.506% |
| COc1ncccc1CN1C[C@@H]2CN(c3ncccn3)C[C@@H]2C1 | 110.4% |

| Compound | Percent Effect |
| --- | --- |
| CCOC(=O)[C@@H]1[C@@H](c2ccccc2)CN2CCN(C(C)=O)C[C@H]12 | 87.07% |
| O=C(C1CC1)N1CCC2(CC1)CNCCO2 | 0.5147% |
| O=C(NCC1CC[C@@]2(CNCCOC2)O1)c1cccnc1 (some centres undefined) | -3.368% |
| CN(C)C[C@@H]1C[C@@H]2CN(c3ncc(F)cn3)CC[C@@H]2N1C.O=C(O)C(F)(F)F.O=C(O)C(F)(F)F.O=C(O)C(F)(F)F | -18.44% |
| CN(C)[C@@H]1CN(C(=O)Cc2ccc(F)cc2)[C@@H]2CCCO[C@H]12.O=C(O)C(F)(F)F | 85.9% |
| O=C(O)C(F)(F)F.O=C(O)C(F)(F)F.c1ccc(CO[C@@H]2CN(Cc3nccs3)[C@@H]3COC[C@@H]32)nc1 | 102.5% |
| CC(C)=CCN1C[C@H]2CC[C@@H]1CN(C(=O)CSc1ccncc1)C2 | 19.74% |
| CCc1cc(N2CCC(NC3CN4CCC3CC4)CC2)nc(N(C)C)n1 (centres undefined) | 2.929% |
| O=C(O)C(F)(F)F.O=C(O)C(F)(F)F.c1cncc(OC[C@]23COC[C@H]2CN(C2CCOCC2)C3)c1 | 108.8% |
| O=C1NCC2(CCCN(Cc3cccnc3)C2)Oc2ccccc21 (centres undefined) | 95.18% |
| Cc1nc(C2(NCC(=O)NC(=O)Nc3ccccc3)CCCCC2)no1 | 112.9% |
| COCCN1CC=C(c2cccc(OC)c2)CC1 | -4.022% |
| Cc1nc(C2(NCc3cccc(F)c3F)CCCCC2)no1 | -2.659% |
| COCCN1CCCC12CCN(Cc1cccnc1OC)CC2.O=C(O)C(F)(F)F.O=C(O)C(F)(F)F | -1.646% |
| O=C(Cc1ccncc1)N1C[C@H]2CC[C@@H]1CN(Cc1cccnc1)C2 | -14.3% |
| CCN1CCN(C(=O)COc2ccc(CN(C)S(C)(=O)=O)cc2)CC1 | -1.123% |
| Nc1cc(-c2cccc3c2CCNC3)ncn1 | 9.212% |
| CN1C(Cn2cccn2)C[C@@H]2CN(Cc3cccnc3)CC[C@@H]21.O=C(O)C(F)(F)F.O=C(O)C(F)(F)F.O=C(O)C(F)(F)F.O=C(O)C(F)(F)F (some centres undefined) | 103.4% |
| Cc1nc(O)cc(CN2CC=C(c3cnn(C(C)(C)C)c3)CC2)n1 | 6.105% |
| Cc1cccc(CN2C[C@H]3CC[C@@H]2CN(Cc2[nH]cnc2C)C3)n1 | -2.11% |
